Among all 2,400 compounds or so, about 750 (31%) were called active.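 The calls were made as follows: active = median signal gain over dofetilide-blocked control wells reaching their mean plus 3 SD, so readout 1 at least 0; inactive = the rest.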 This is one part of the list.
Target: Voltage-gated inwardly rectifying potassium channel KCNH2 (Homo sapiens) (UniProt Q12809)
Experiment: hERG protection against dofetilide inhibition, confirmation, cell-based, thallium flux, duplicate retest, dofetilide IC70 (AID 1835)
Settings: hERG cell line, FluxOR thallium flux, dofetilide-blocked; at 10 µM; stronger effect = higher value

Sequence of Voltage-gated inwardly rectifying potassium channel KCNH2 (Homo sapiens) (Q12809 whole entry, looked up): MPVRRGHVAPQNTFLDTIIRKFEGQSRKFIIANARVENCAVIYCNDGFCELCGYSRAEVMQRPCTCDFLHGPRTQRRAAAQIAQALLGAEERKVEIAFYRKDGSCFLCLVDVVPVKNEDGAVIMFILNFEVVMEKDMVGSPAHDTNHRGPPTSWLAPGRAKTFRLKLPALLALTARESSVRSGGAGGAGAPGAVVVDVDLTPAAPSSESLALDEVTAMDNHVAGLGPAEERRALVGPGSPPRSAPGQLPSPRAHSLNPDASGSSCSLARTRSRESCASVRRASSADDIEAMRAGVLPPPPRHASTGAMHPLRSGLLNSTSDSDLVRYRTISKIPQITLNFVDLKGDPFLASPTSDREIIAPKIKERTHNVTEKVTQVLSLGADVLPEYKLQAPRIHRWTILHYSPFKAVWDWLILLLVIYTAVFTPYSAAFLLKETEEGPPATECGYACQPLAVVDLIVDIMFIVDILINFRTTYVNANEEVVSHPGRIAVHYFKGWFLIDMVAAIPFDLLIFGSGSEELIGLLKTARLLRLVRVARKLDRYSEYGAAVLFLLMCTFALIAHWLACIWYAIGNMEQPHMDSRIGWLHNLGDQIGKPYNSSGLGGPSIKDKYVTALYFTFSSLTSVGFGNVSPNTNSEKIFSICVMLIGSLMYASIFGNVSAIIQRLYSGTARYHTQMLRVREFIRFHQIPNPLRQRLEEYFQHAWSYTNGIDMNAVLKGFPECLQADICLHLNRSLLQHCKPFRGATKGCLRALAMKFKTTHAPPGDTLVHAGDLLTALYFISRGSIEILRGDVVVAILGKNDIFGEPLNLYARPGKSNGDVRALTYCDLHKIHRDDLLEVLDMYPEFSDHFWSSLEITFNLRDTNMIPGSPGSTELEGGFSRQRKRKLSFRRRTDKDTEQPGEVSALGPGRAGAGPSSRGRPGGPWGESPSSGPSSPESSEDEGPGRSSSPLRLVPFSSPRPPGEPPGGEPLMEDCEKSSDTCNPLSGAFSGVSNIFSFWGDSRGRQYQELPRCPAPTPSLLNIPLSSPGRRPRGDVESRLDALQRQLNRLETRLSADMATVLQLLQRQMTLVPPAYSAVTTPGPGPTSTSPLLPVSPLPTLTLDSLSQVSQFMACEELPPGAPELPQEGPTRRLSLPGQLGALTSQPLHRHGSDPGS

SMILES	activity increase over dofetilide control, less the hit threshold
CCOc1ccc2[nH]c(=O)c(CN(Cc3ccc(C)cc3)C(=O)N3CCCC3)cc2c1	-8% (inactive)
Cc1ccc2nsnc2c1S(=O)(=O)Nc1cccc2nsnc12	8% (active)
CCC(=O)Nc1cc(=O)[nH]c2ncnn12	-24% (inactive)
CCCCNC(=O)N1CCCC(C(=O)c2cc(C)c(OC)c(C)c2)C1 (stereo not given)	-22% (inactive)
COc1ccc(NC(=O)COC(=O)c2c(C)noc2C)c(OC)c1	-2% (inactive)
O=c1c2ccccc2[nH]c(=S)n1CCc1ccccc1	20% (active)
Cc1nn(-c2ccc(Cl)nn2)c(=O)c2ccccc12	-12% (inactive)
CCn1nnnc1SCC(=O)N1c2ccccc2Sc2ccccc21	-17% (inactive)
Cc1ccccc1NC1=C/C(=N\S(=O)(=O)c2ccc(C(=O)O)cc2)c2ccccc2C1=O	-6% (inactive)
Cc1ccc(C)c(NC(=O)C2C3CCCC2C3c2ccccc2)c1 (stereo not given)	-16% (inactive)
O=C(NC(=S)Nc1cccc(Cl)c1N1CCOCC1)c1cccs1	-5% (inactive)
Cc1ccc(N=Cc2cc(Cl)cc(Cl)c2O)nc1	3% (active)
CCCN1CCC(NC(=O)CC2C(=O)NCCN2Cc2cccc(OC)c2)CC1 (stereo not given)	-6% (inactive)
Cc1ccc(/C=C/C(=O)C2C(=O)c3ccccc3C2=O)cc1	42% (active)
CCOc1ccc(N)c(SSc2cc(OCC)ccc2N)c1	-43% (inactive)
COc1cc(S(=O)(=O)n2cnc(C)c2)ccc1Cl	-20% (inactive)
S=c1nc(Cc2ccccc2)[nH]c2ccccc12	78% (active)
O=c1c2[nH]c3ccccc3c2nc2n1CCCS2	3% (active)
CCOC(=O)Cc1csc(NC(=S)NC(=O)c2ccccc2C)n1	3% (active)
Cn1c(=O)c2sc3c(c2n(CC(=O)Nc2ccccc2)c1=O)COC(C)(C)C3	-12% (inactive)
O=C(N/N=C/c1cccs1)C(=O)Nc1cccc(Cl)c1	-6% (inactive)
O=C(O)c1ccc(CNC(=O)C23CC4CC(CC(C4)C2)C3)cc1	-3% (inactive)
Cc1nc(-c2ccccc2)cn(O)c1=O	16% (active)
O=C(Nc1ccccc1C(=O)O)c1cncc(Br)c1	12% (active)
O=C(O)c1cccc(C(=O)Nc2cccc(NC(=O)C3CCCO3)c2)c1 (stereo not given)	-14% (inactive)

SMILES	activity increase over dofetilide control, less the hit threshold
O=c1c2ccc(Cl)cc2[nH]c(=S)n1CCC1=CCCCC1	42% (active)
CCOc1cc(C(=O)NC)cc(OCC)c1OCC	-13% (inactive)
Cc1ccccc1NC(=O)C(=O)NNC(=O)COc1ccc2ccccc2c1	48% (active)
Cc1ccc(-c2nc3c(Cl)cc(Cl)cc3c(=O)n2O)cc1	83% (active)
COc1ccc(NC(=O)CCN2C(=O)C3C4C=CC(C4)C3C2=O)cc1 (stereo not given)	-14% (inactive)
Oc1c(Br)cc(Cl)cc1C=Nc1ccccc1Br	9% (active)
C=CCOc1ccccc1/C=c1\sc2nc(=O)c(C)nn2c1=O	-7% (inactive)
COC(=O)Nc1c(-c2ccccc2)nc2ccccn12	-4% (inactive)
O=C1CC(C(=O)N2CCOCC2)C2(CCCCC2)O1 (stereo not given)	-19% (inactive)
Cc1nn(CC(=O)Nc2ccc(C(=O)N3CCCC3)cc2)c(=O)c2ccccc12	-11% (inactive)
CCCNS(=O)(=O)c1ccc(OCC(=O)Nc2ccc3c(c2)OCCO3)cc1	-10% (inactive)
COC(=O)C1CCCN1C(=O)COc1ccc(Cl)cc1Br (stereo not given)	-7% (inactive)
O=C(CNC(=S)NC(=O)c1ccc(Br)o1)c1ccccc1	-3% (inactive)
O=C(O)c1ccc2c(c1)C(=O)N(c1cc([N+](=O)[O-])ccn1)C2=O	-3% (inactive)
COc1cc(S(=O)(=O)NCC2COCCO2)ccc1-n1cnnn1 (stereo not given)	-17% (inactive)
Cc1cc(C)c(S(=O)(=O)Nc2cccc(-n3cnnn3)c2)c(C)c1	-14% (inactive)
CCC(C)(C(=O)NC1CCCC1)N(C(=O)c1ccccn1)c1ccccc1 (stereo not given)	-17% (inactive)
COc1cc(Cl)c(C)cc1NC(=O)CSc1sc2c(O)cc(=O)[nH]c2c1C#N	1% (active)
CC(C)Sc1nc2ccccc2n2cnnc12	-2% (inactive)
COCCCn1c(=S)[nH]c2sc3c(c2c1=O)CCCC3	29% (active)
N=C1S/C(=C\c2ccco2)C(=O)N1c1nccs1	-24% (inactive)
COC(=O)c1ccc(-n2c(C)nc(=O)c(-c3ccccc3)c2C)cc1	-13% (inactive)
O=C(NC(=S)N1CCc2ccccc21)c1ccc(Br)o1	12% (active)
CC(=O)C1C(=O)c2c(cccc2[N+](=O)[O-])C1=Nc1ccccc1C (stereo not given)	-20% (inactive)
Cc1ccc2nc(-c3ccccn3)cc(C(=O)NC3CCN(C)CC3)c2c1	-19% (inactive)
